# Results: PubChem BioAssay AID2078 (The Scripps Research Institute Molecular Screening Center, 2009)
# Activity calls are given as the source filed them. How the calls were made is not given here.
# Tested on: Cytotoxicity
# Assay: STAT3 inhibitors, late-stage profile, late-stage follow-up, cell-based, STAT1 panel, qPCR, cytotoxicity (AID 2078)
# Conditions: cell reporter assay; series mostly up to 55.7 µM
compound,measurement,value
c1ccc(CC2CCN(c3ncnc4sccc34)CC2)cc1,outcome,inactive
